The text below walks through data of PubChem BioAssay (NCATS).

Test [1] in a line: Primary qHTS for inhibitors of nuclear receptor binding SET domain protein 2 (NSD2) in an isogenic RCH-ACV NSD2 p.E1099K mutant (9B) (AID 1645876). In general terms: In qHTS, concentration-response curves come from the screen itself.
Test [2] can be described thus: Primary qHTS for inhibitors of nuclear receptor binding SET domain protein 2 (NSD2) in an RCH-ACV wild type WT cells (2C) (AID 1645877).

Where “and” joins values, the source holds several entries; their conditions need not be identical. Identical values can stand only once. Records with an inconclusive call do not appear. Unmarked numbers belong to inactive results. Calls of active or inactive are those of the source. Calls follow the shape of the dose curve; as a rule, active = well fitted curve in the direction sought with a large enough effect; inconclusive = small, poorly fitted or top-dose-only effect, or another doubt; inactive = no such curve, though single readings can be large; an effect the other way counts as inactive or inconclusive.
% is scaled to controls: 0 for no effect and ±100 for the full control effect; potency is read from the fitted curve at half-maximal effect.
Also: nearly all actives have a fitted effect of over 70% in size.

For the compound `O=C1c2ccccc2-[n+]2ccc3c([nH]c4ccccc43)c21`, the Potency in test [1] and in test [2] was 1.32 µM (active) each time. On to `O=C(NCc1ccccc1)c1csc(Nc2ccncn2)n1`, for which the Potency in test [1] is 11.8 µM (active); in test [2] it was 9.34 µM (active) and 16.3 µM (active). Turning to `COc1cccc([C@@H](C)NCCCc2ccccc2Cl)c1`, the Potency in test [1] and in test [2] was 18.6 µM (active) in each case. `CCNc1cc(NC2CCC(O)CC2)nc(Nc2ccc3c(ccn3Cc3ccccc3)c2)n1` (stereo not given): in test [2], the Potency is 3.32 µM (active).

`COc1ccc(-c2nc(N3CCOCC3)c3sc(CN(C)c4ncc(C(=O)NO)cn4)cc3n2)cn1`: the Potency in test [1] is 7.3 nM (active) and 29.5 nM (active); in test [2], 8.2 nM (active) and 33.2 nM (active). Turning to `N#Cc1ccc(NC(=O)Nc2ccccc2Br)c2n[nH]nc12`, the Potency entry in test [1] and in test [2] was “inactive” throughout. Turning to `O=c1cc(-c2cccc3c2Sc2ccccc2S3)oc(N2CCOCC2)c1`, the Potency was 11.6 µM (active) and 14.8 µM (active) in test [1]; 11.6 µM (active) and 11.8 µM (active) in test [2]. Take `NC(=O)c1cccc2[nH]c(-c3ccc([C@H]4CCCN4)cc3F)nc12`: the Potency was 14.8 µM (active) in test [1] and 10.5 µM (active) in test [2]. For `COc1ccc(-c2cc(=O)c3c(O)cc(O)cc3o2)cc1O` the same measures were 11.8 µM (active) and 14.8 µM (active). Consider `O=C(O)c1ccccc1C(=O)Nc1ccc(-c2ccccc2)cc1`, for which the Potency entry in test [1] and in test [2] was “inactive” throughout. `CO[C@H]1C(=O)[C@]2(C)[C@@H](OC)C[C@H]3OC[C@@]3(OC(C)=O)[C@H]2[C@H](OC(=O)c2ccccc2)[C@]2(O)C[C@H](OC(=O)[C@H](O)[C@@H](NC(=O)OC(C)(C)C)c3ccccc3)C(C)=C1C2(C)C`: the results for the Potency in test [1] and in test [2] were 0.003 µM (active) and 0.0026 µM (active), respectively.

As for `CC[C@@]1(O)C[C@H](O[C@H]2C[C@H](N(C)C)[C@H](O[C@H]3C[C@H](O)[C@H](O[C@H]4CCC(=O)[C@H](C)O4)[C@H](C)O3)[C@H](C)O2)c2c(cc3c(c2O)C(=O)c2c(O)cccc2C3=O)[C@@H]1C(=O)OC`, the Potency in test [1] is 2.63 µM (active); in test [2] it was 1.18 µM (active).

Take `CCOC(CN1C(=O)[C@](CC(=O)Nc2ccc(C)cc2)(NC(=O)Nc2ccc(C)cc2)c2ccccc21)OCC`: the Potency in test [1] is 10.5 µM (active); in test [2], 6.61 µM (active). On the same counts, the results for `CC(C)(C)COc1ccc(-n2cc(C(=O)O)cn2)cc1C#N` are “inactive” and “inactive”. Turning to `c1cc(-c2sc(-c3ccncc3)c(-c3ccncc3)c2-c2ccncc2)ccn1`, the Potency entry in test [1] and in test [2] was “inactive” each time.

`CN(C)Cc1ccc(-c2nc3cccc4c3n2CCNC4=O)cc1`: the Potency was 11.8 µM (active) in test [1] and 7.42 µM (active) in test [2]. As for `COC1CCC(N(C(=O)C2CCC(C)CC2)c2cc(C3=CCCCC3)sc2C(=O)O)CC1` (stereo not given), the Potency result in test [1] and in test [2] was “inactive” throughout. On to `NS(=O)(=O)c1ccc(NC2=CC(=O)c3ccccc3C2=O)cc1`, for which the Potency result in test [1] and in test [2] was “inactive” in each case. As for `CCCCCN(C)CCC(O)(P(=O)(O)O)P(=O)(O)O`, the outcome in test [1] was “inactive [at 4.96 µM]”. Besides, the activity change, negative = cell killing in test [2] is 7.25% [at 4.96 µM].

Consider `O=C(O)c1ccc(-c2c[nH]c3ncc(-c4ccccc4)cc23)cc1C1CCCC1`, for which the Potency entry in test [1] is “inactive”. Further, in test [2], the Potency is 18.6 µM (active). On the same counts, the results for `NC(CO)(CO)CCc1ccc(Sc2cccc(OCc3ccccc3)c2)cc1Cl` are 7.42 µM (active) and 7.42 µM (active). On the same counts, the results for `Oc1ccc(C2=Cc3ccc(O)cc3OC2)cc1` are 1.18 µM (active) and 1.32 µM (active). On the same counts, the results for `CC(C)[C@H](CO)Nc1nc(Nc2ccc(C(=O)O)c(Cl)c2)c2ncn(C(C)C)c2n1` are “inactive” and “inactive”.
